According to PubChem BioAssay (NCATS):
Inconclusive results are not listed. Activity calls are given as the source filed them. Unless noted, the call rests on the fitted dose curve; in most records, active means well fitted inhibition curve with a large enough effect; inconclusive means small, poorly fitted or top-dose-only effect; inactive means flat fitted curve, though single readings scatter.

Legend:
[1] = qHTS drug screen for cell cycle checkpoint inhibitors in PARPi-resistant BRCA-mutant ovarian cancer cell lines. (AID 1963452; calls by dose curve); details: PEO1/OlaR viability, CellTiter-Glo luminescence, 96 h, stronger effect = lower value
Summary of the method: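 PEO1, PEO4 and PEO1/OlaR ovarian cancer cells, 600 per well, exposed 96 h at 37C to a dilution series. Viability read by CellTiter-Glo luminescence, normalized to DMSO and empty wells; activity summarized as Z-AUC.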

[2] = qHTS for identification of novel therapeutic agents for treatment of microphthalmiaassociated transcription factor (MiT) renal cell carcinoma (RCC) (AID 1963991); details: CellTiter-Glo, 48 h, stronger effect = lower value
Summary of the method: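 Three TFE3-fusion RCC lines (UOK109, UOK124, UOK145), 500 cells/well in complete medium, were treated with MIPE 4.0 compounds for 48 hours at 37 C. Viability was by CellTiter-Glo luminescence, normalized to DMSO (100%) and empty wells (0%); curves fitted over 11 concentrations.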

3D7 = assay: qHTS profiling for inhibitors of Plasmodium falciparum proliferation (AID 504749); further: nearly all actives have a fitted effect of over 60% in size; further: potency means the concentration at half of the fitted maximal effect;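 on activity, negative = inhibition: 0% = DMSO vehicle and full inhibition = artemisinin control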; details: P. falciparum in erythrocytes, SYBR Green DNA, 72 h; series mostly up to 28.7 µM
Summary of the method: (§1)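 In a 72 h erythrocytic culture (37 C, humidified, 5% CO2) at 2.5% hematocrit and 0.3% starting parasitemia, compounds were tested; SYBR Green I in detergent lysis buffer stained parasite DNA overnight.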

7G8 = assay: as above; details: P. falciparum in erythrocytes, SYBR Green DNA, 72 h; series mostly up to 28.7 µM
Summary of the method: as §1

ATS189 = assay: as above; details: P. falciparum in erythrocytes, SYBR Green DNA, 72 h; series mostly up to 28.7 µM
Summary of the method: as §1

C2A = assay: as above; details: P. falciparum in erythrocytes, SYBR Green DNA, 72 h; series mostly up to 28.7 µM
Summary of the method: as §1

CP185 = assay: as above; details: P. falciparum in erythrocytes, SYBR Green DNA, 72 h; series mostly up to 28.7 µM
Summary of the method: as §1

CP191 = assay: as above; details: P. falciparum in erythrocytes, SYBR Green DNA, 72 h; series mostly up to 28.7 µM
Summary of the method: as §1

CP192 = assay: as above; details: P. falciparum in erythrocytes, SYBR Green DNA, 72 h; series mostly up to 28.7 µM
Summary of the method: as §1

CP194 = assay: as above; details: P. falciparum in erythrocytes, SYBR Green DNA, 72 h; series mostly up to 28.7 µM
Summary of the method: as §1

CP201 = assay: as above; details: P. falciparum in erythrocytes, SYBR Green DNA, 72 h; series mostly up to 28.7 µM
Summary of the method: as §1

CP211 = assay: as above; details: P. falciparum in erythrocytes, SYBR Green DNA, 72 h; series mostly up to 28.7 µM
Summary of the method: as §1

[3] = as above; details: P. falciparum in erythrocytes, SYBR Green DNA, 72 h
Summary of the method: as §1

AA1029 = assay: as above; details: P. falciparum in erythrocytes, SYBR Green DNA, 72 h; series mostly up to 28.7 µM
Summary of the method: as §1

AS120 = assay: as above; details: P. falciparum in erythrocytes, SYBR Green DNA, 72 h; series mostly up to 28.7 µM
Summary of the method: as §1

ATS95 = assay: as above; details: P. falciparum in erythrocytes, SYBR Green DNA, 72 h; series mostly up to 28.7 µM
Summary of the method: as §1

CP203 = assay: as above; details: P. falciparum in erythrocytes, SYBR Green DNA, 72 h; series mostly up to 28.7 µM
Summary of the method: as §1

[4] = measured here: PEO1 parental Z-AUC
[5] = TFE3-RCC UOK109 viability, measured here: UOK109 Z-AUC
[6] = TFE3-RCC viability, measured here: UOK124 Z-AUC
[7] = TFE3-RCC viability, measured here: UOK145 Z-AUC
[8] = at 28.7 µM (top of the series), parasite line A
[9] = at 28.7 µM (top of the series), parasite line B

Cc1ccc(C(=O)Nc2ccc(S(=O)(=O)O)c3cc(S(=O)(=O)O)cc(S(=O)(=O)O)c23)cc1NC(=O)c1cccc(NC(=O)Nc2cccc(C(=O)Nc3cc(C(=O)Nc4ccc(S(=O)(=O)O)c5cc(S(=O)(=O)O)cc(S(=O)(=O)O)c45)ccc3C)c2)c1
inactive: Z-AUC [1] 0.147 | Potency (3D7) | Potency (7G8) | Potency (ATS189) | Potency (C2A) | Potency (CP185) | Potency (CP191) | Potency (CP192) | Potency (CP194) | Potency (CP201) | Potency (CP211)
0.903: Z-AUC [1, 4]
-1.39: z-score [2, 6]
-0.47: z-score [2, 7]
0.0489: z-score [2, 5]
0.677: Z-AUC ([1]; measured here: PEO4 Z-AUC)

Cc1cc(C(C)(C)C)cc(C)c1CC1=NCCN1
0.966: Z-AUC ([1]; measured here: PEO4 Z-AUC)
0.684: Z-AUC [1, 4]
inactive: Z-AUC [1] 0.735 | activity, negative = inhibition ([3]; at 12.8 µM (top of the series), parasite line A) -3.52% | activity, negative = inhibition ([3]; at 12.8 µM (top of the series), parasite line B) -6.56% | Potency (3D7) | Potency (7G8) | Potency (AA1029) | Potency (AS120) | Potency (ATS189) | Potency (ATS95) | Potency (C2A) | Potency (CP185) | Potency (CP191) | Potency (CP194) | Potency (CP201) | Potency (CP211)

CC(C)(C)C(=O)Oc1ccc(S(=O)(=O)Nc2ccccc2C(=O)NCC(=O)O)cc1
0.435: z-score [2, 7]
0.948: Z-AUC [1, 4]
0.584: z-score [2, 5]
inactive: Z-AUC [1] 1.22 | activity, negative = inhibition [3, 8] -0.829% | activity, negative = inhibition [3, 9] 7.95% | Potency (3D7) | Potency (7G8) | Potency (AA1029) | Potency (AS120) | Potency (ATS189) | Potency (ATS95) | Potency (C2A) | Potency (CP185) | Potency (CP191) | Potency (CP192) | Potency (CP194) | Potency (CP201) | Potency (CP211)
1.16: Z-AUC ([1]; measured here: PEO4 Z-AUC)
0.0353: z-score [2, 6]

Cn1c(=O)c2[nH]cnc2n(C)c1=O
0.63: z-score [2, 7]
0.72: Z-AUC [1, 4]
0.784: Z-AUC ([1]; measured here: PEO4 Z-AUC)
1.09: z-score [2, 5]
0.242: z-score [2, 6]
inactive: Z-AUC [1] 0.347 | activity, negative = inhibition [3, 8] 0.326% | activity, negative = inhibition [3, 9] 0.99% | Potency (3D7) | Potency (7G8) | Potency (AA1029) | Potency (AS120) | Potency (ATS189) | Potency (ATS95) | Potency (C2A) | Potency (CP185) | Potency (CP191) | Potency (CP192) | Potency (CP194) | Potency (CP201) | Potency (CP211)

NCCS(=O)(=O)O
0.568: Z-AUC ([1]; measured here: PEO4 Z-AUC)
0.854: z-score [2, 6]
0.716: z-score [2, 7]
0.571: Z-AUC [1, 4]
inactive: Z-AUC [1] 1.22 | activity, negative = inhibition [3, 8] 5.98% | activity, negative = inhibition [3, 9] -25.3% | Potency (3D7) | Potency (7G8) | Potency (AA1029) | Potency (AS120) | Potency (ATS189) | Potency (ATS95) | Potency (C2A) | Potency (CP185) | Potency (CP191) | Potency (CP192) | Potency (CP194) | Potency (CP201) | Potency (CP211)
0.929: z-score [2, 5]

C[C@](N)(Cc1ccc(O)c(O)c1)C(=O)O
1.39: Z-AUC [1, 4]
-0.114: z-score [2, 6]
1.22: Z-AUC ([1]; measured here: PEO4 Z-AUC)
inactive: Z-AUC [1] 0.359 | activity, negative = inhibition [3, 8] 5.92% | activity, negative = inhibition [3, 9] -9.27% | Potency (3D7) | Potency (7G8) | Potency (AA1029) | Potency (AS120) | Potency (ATS189) | Potency (ATS95) | Potency (C2A) | Potency (CP185) | Potency (CP191) | Potency (CP192) | Potency (CP194) | Potency (CP201) | Potency (CP211)
0.112: z-score [2, 5]
-0.0394: z-score [2, 7]

CN(C)CCOC(c1ccccc1)c1ccccc1
-0.44: Z-AUC ([1]; measured here: PEO4 Z-AUC)
0.718: Z-AUC [1, 4]
inactive: Z-AUC [1] -0.454 | activity, negative = inhibition [3, 8] 13.6% | activity, negative = inhibition [3, 9] 11.2% | Potency (3D7) | Potency (CP191) | Potency (CP192) | Potency (CP201)
active: Potency (7G8) 11.2 µM

Clc1ccccc1C(c1ccccc1)(c1ccccc1)n1ccnc1
inactive: Z-AUC [1] -0.839
-0.849: Z-AUC ([1]; measured here: PEO4 Z-AUC)
-1.06: Z-AUC [1, 4]
active: Potency ([3]; parasite line A) 0.631 µM | Potency ([3]; parasite line B) 0.708 µM | Potency (AA1029) 0.891 µM | Potency (AS120) 0.178 µM | Potency (ATS189) 0.708 µM | Potency (ATS95) 1 µM | Potency (C2A) 1.78 µM | Potency (CP185) 1.78 µM | Potency (CP191) 0.794 µM | Potency (CP192) 1.81 µM | Potency (CP194) 1.44 µM | Potency (CP201) 4.55 µM | Potency (CP203) 0.721 µM | Potency (CP211) 2.28 µM

O=C(c1ccc(F)cc1)C1CCN(CCn2c(=O)[nH]c3ccccc3c2=O)CC1
0.795: z-score [2, 5]
inactive: activity, negative = inhibition [3, 8] 5.58% | activity, negative = inhibition [3, 9] 9.97% | Potency (3D7) | Potency (AA1029) | Potency (AS120) | Potency (ATS189) | Potency (ATS95) | Potency (C2A) | Potency (CP185) | Potency (CP192) | Potency (CP194) | Potency (CP201) | Potency (CP211)
0.595: z-score [2, 7]
0.577: z-score [2, 6]
active: Potency (7G8) 5.01 µM

CN(CCOc1ccc(NS(C)(=O)=O)cc1)CCc1ccc(NS(C)(=O)=O)cc1
0.913: z-score [2, 6]
0.684: z-score [2, 5]
inactive: activity, negative = inhibition [3, 8] 1.37% | activity, negative = inhibition [3, 9] 5.56% | Potency (3D7) | Potency (7G8) | Potency (AA1029) | Potency (AS120) | Potency (ATS189) | Potency (ATS95) | Potency (C2A) | Potency (CP185) | Potency (CP191) | Potency (CP192) | Potency (CP194) | Potency (CP201) | Potency (CP203) | Potency (CP211)
0.774: z-score [2, 7]

CN1CCC(=C2c3ccccc3C=Cc3ccccc32)CC1
inactive: Z-AUC [1] 0.372 | activity, negative = inhibition [3, 8] 13.5% | activity, negative = inhibition [3, 9] 3.94% | Potency (3D7) | Potency (AA1029) | Potency (ATS189) | Potency (ATS95) | Potency (C2A) | Potency (CP185) | Potency (CP191) | Potency (CP192) | Potency (CP194) | Potency (CP201) | Potency (CP203) | Potency (CP211)
0.739: Z-AUC ([1]; measured here: PEO4 Z-AUC)
0.535: Z-AUC [1, 4]

O=C(Nc1ccc([N+](=O)[O-])cc1Cl)c1cc(Cl)ccc1O
active: Potency (3D7) 1.78 µM | Potency (7G8) 0.891 µM | Potency (AS120) 0.794 µM | Potency (CP191) 0.891 µM
-1.01: Z-AUC [1, 4]
-1.03: Z-AUC ([1]; measured here: PEO4 Z-AUC)
inactive: Z-AUC [1] -0.74 | Potency (C2A) | Potency (CP185)

CCCCc1oc2ccccc2c1C(=O)c1cc(I)c(OCCN(CC)CC)c(I)c1
active: Potency ([3]; parasite line A) 4.47 µM | Potency ([3]; parasite line B) 2.82 µM | Potency (7G8) 3.16 µM | Potency (AA1029) 6.31 µM | Potency (AS120) 3.55 µM | Potency (ATS189) 5.62 µM | Potency (ATS95) 5.01 µM | Potency (C2A) 10 µM | Potency (CP185) 8.91 µM | Potency (CP191) 8.91 µM | Potency (CP203) 15.1 µM
inactive: Z-AUC [1] -0.673
-0.649: Z-AUC [1, 4]
-0.00161: Z-AUC ([1]; measured here: PEO4 Z-AUC)
